Reference: PubChem BioAssay AID434973 (Sanford-Burnham Center for Chemical Genomics, 2010)
Among all 330,000 compounds or so, about 4,900 (1.5%) were called active. The list comes from a sample in which actives are over-represented; it also holds similar structures and randomly drawn compounds. Values without a mark were called inactive.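 Rule for the calls: active = inhibition above about 50% at the single test dose (limit read from the data); inactive = the rest.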

These compounds were tested against Sentrin-specific protease 7 (Homo sapiens) (UniProt Q9BQF6) (assay: SENP7 protease inhibitors, primary screen, biochemical, luminescence, uHTS (AID 434973;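 note: plate controls were DMSO with enzyme for no effect and no enzyme buffer wells for full effect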)). Details: recombinant SENP7, Z-RLRGG-aminoluciferin luminescence, 40 min; at 5 µM; stronger effect = higher value.

| Compound | inhibition |
| --- | --- |
| Cc1cccc(NC(=O)Nc2ccc3c(c2)OCO3)n1 | 17% |
| Cc1ccc(OCc2nc3ccccc3n2C)cc1 | 59.7% (active) |
| O=S(=O)(NCCS(=O)(=O)N1CCN(c2ccccc2)CC1)c1ccc(F)cc1 | 9.28% |
| O=C(Oc1ccc([N+](=O)[O-])cc1)c1ccc2ccccc2n1 | -9.28% |
| CNc1nc(Nc2ccc(C)c(Cl)c2)nc(N)c1[N+](=O)[O-] | 99.9% (active) |
| Cc1nc2ccccc2nc1N/N=C/c1ccc(O)cc1O | 7.72% |
| Cc1nc(-c2ccccc2)sc1C1(C)CC(c2cccnc2)=NO1 (centres undefined) | -12.6% |
| Cc1ccc2nc(N3CCN(C(=O)c4ccco4)CC3)sc2c1 | -7.97% |
| Cn1c(-c2ccc(C(=O)c3ccccc3)s2)nc2ccccc21 | 98.5% (active) |
| O=C(Nc1ccc(NC(=O)c2ccco2)c(Cl)c1)c1cccc([N+](=O)[O-])c1 | 52.1% (active) |
| O=[N+]([O-])c1ccc2nc(-c3ccccn3)[nH]c2c1 | 70.4% (active) |
| Fc1ccc2nc(N3CCCCC3)sc2c1 | 85.3% (active) |
| COc1c(F)c(F)c(-c2csc(N)n2)c(F)c1F | -8.1% |
| C=C(Cl)COC(=O)C1C2C=CC(C2)C1C(=O)O (centres undefined) | -1.65% |
| CCOc1ccc(NC(=O)CN(C)C(=O)c2cccc(S(=O)(=O)N3CCCC3)c2)cc1OCC | -6.73% |
| C[N+](C)(C)CCNC(=O)c1c(O)c2c([nH]c1=O)CCCC2 | 4.83% |
| Cc1nc2nc(C)c(NS(=O)(=O)c3ccc(C(C)(C)C)cc3)c(=O)n2[nH]1 | -0.191% |
| CCOC(=O)C1=NNC2(c3ccc(Cl)cc3)C(=O)N(c3cc(C)cc(C)c3)C(=O)C12 (centres undefined) | 6.05% |
| O=C(COC(=O)CNS(=O)(=O)c1ccc(F)c(F)c1F)NC1CCCC1 | 4.55% |
| O=C(COC(=O)c1ccc(Br)o1)NC12CC3CC(CC(C3)C1)C2 | 7.39% |
| O=C(NCc1cccnc1)C(=O)Nc1nc(-c2ccccc2)cs1 | 3.71% |
| S=c1[nH]nc(-c2cc(-c3ccccc3)n[nH]2)n1/N=C/c1c2ccccc2cc2ccccc12 | -9.51% |

| Compound | inhibition |
| --- | --- |
| COc1ccccc1OCc1ccc(C(=O)NC(C)c2ccccc2)o1 (centres undefined) | -1.75% |
| CC(C)(C)c1ccc(C(=O)NCc2ccco2)cc1 | -16.4% |
| CCN(CC)S(=O)(=O)c1ccc(N(C)Cc2ccc(C(F)(F)F)cc2)nc1 | -1.06% |
| O=C(Nc1ccc(N2CCOCC2)cc1)c1ccc2c(c1)OCO2 | 16.9% |
| N/C(=N\OC(=O)N1c2ccccc2Sc2ccccc21)c1ccc(Br)cc1 | -8.09% |
| N/C(=N\OC(=O)CC1CCCCC1)c1ccccc1 | 21.8% |
| CC(C)CN(Cc1c(O)ccc2c(=O)c(-c3ccccc3)coc12)CC(C)C | 11.8% |
| Cc1ccc(C(=O)C(=S)N2CCOCC2)cc1 | -2.91% |
| O=[N+]([O-])c1ccc2c(c1)Nc1nc3ccccc3nc1N2 | -3.53% |
| O=C1c2ccccc2C(=O)N1CCC#Cc1ccc2cc(C3(O)CCCCC3)oc(=O)c2c1 | 2.91% |
| O=C(CSc1ncn[nH]1)Nc1ccnc2ccccc12 | 11.7% |
| COc1ccc(C(=O)N2CCN(c3ncccn3)CC2)cc1S(=O)(=O)N1CCOCC1 | 0.314% |
| N/C(=N\OC(=O)c1ccc2c(c1)OCO2)c1ccc(Br)cc1 | 71.1% (active) |
| O=C(CSc1nncn1-c1cccnc1)N1CCOCC1 | 5.85% |
| CN(Cc1c(F)cccc1Cl)C(=O)CNC(=O)c1ccc2c(c1)OCO2 | -9.22% |
| CCc1ccc(Oc2coc3cc(O)ccc3c2=O)cc1 | -2.69% |
| CCCCOc1ccc(-c2nnc(-c3ccco3)o2)cc1 | 80.5% (active) |
| Cc1cc(N/C=C\C(=O)c2ccc(Cl)c(Cl)c2)no1 | 10.2% |
| Cc1ccc(-n2ncc3c(Nc4cccc(C(=O)O)c4)ncnc32)cc1 | 92.6% (active) |
| O=C(CN1CCN(c2ccccc2F)CC1)c1ccc2c(c1)OCO2 | 8.23% |
| CCc1ccc(OCC(=O)OCC(=O)c2c(N)n(C)c(=O)n(C)c2=O)cc1 | -1.23% |
| O=C1CN(C(=O)c2ccccc2F)C(c2ccc(F)cc2)c2cc(F)ccc2N1 (centres undefined) | -0.54% |

| Compound | inhibition |
| --- | --- |
| O=C(O)C1=CCCN(CCON=C(c2ccccc2)c2ccccc2)C1 | 1.76% |
| CC(Sc1sc(=S)sc1SC(C)C(=O)O)C(=O)O (centres undefined) | -0.431% |
| O=C(Nc1ccn(Cc2ccccc2)n1)c1n[nH]c([N+](=O)[O-])c1Cl | 93.9% (active) |
| N/C(=N\OC(=O)CCC1CCCCC1)c1ccccn1 | 82% (active) |
| O=C(NCCC1=CCCCC1)c1ccc(-n2cncn2)cc1 | -9.22% |
| CC(=O)Nc1ccc(/C=C/C(=O)c2ccccc2)cc1 | -13.6% |
| O=C(CNC(=O)OCc1ccccc1)NC1CCCCNC1=O (centres undefined) | 4.12% |
| O=C(Nc1cccc(NC(=O)c2ccccc2[N+](=O)[O-])c1)c1ccccc1Cl | 6.18% |
| CC(C)Cc1ccc(S(=O)(=O)N2CCN(C(=O)c3ccco3)CC2)cc1 | 3.59% |
| CCOC(=O)CSc1nnc(-c2cccc(Br)c2)o1 | -6.07% |
| Cc1c(Cl)cccc1NC(=O)NCCCN1CCCC1=O | -2.59% |
| COC(=O)C1(C)NC(c2ccccc2OC)C2C(=O)N(c3ccccc3)C(=O)C21 (centres undefined) | -1.56% |
| O=C(Cc1ccccc1)NNS(=O)(=O)c1ccc([N+](=O)[O-])cc1 | 3.61% |
| CC(NC(=O)c1ccco1)c1ccc2c(c1)OCO2 (centres undefined) | 9% |
| CCOC(=O)c1cccnc1NC(=O)c1ccncc1 | -6.19% |
| COC(=O)c1ccc(-n2cnc3ccccc32)nc1 | -0.937% |
| CCOC(=O)c1cc2cc3ccccc3cc2oc1=O | 7.03% |
| CCn1ccnc1CN(C)C(=O)c1cc(COc2ccc(Cl)cc2OC)on1 | 5.22% |
| Cc1noc(C)c1C(=O)NCCc1ccc(S(N)(=O)=O)cc1 | 10.1% |
| COc1cccc(C(=O)Nc2nnc(S(=O)(=O)N3CCCCC3)s2)c1 | 11.4% |
